This is a sample that favours compounds with a hit; in the whole collection about 2.5% have one here.
PG9 binder = binders of HIV-1 gp120 antibody PG9, primary screen, biochemical, TR-FRET | TR-FRET gp120-PG9 antibody binding | inhibition, % at 6.7 µM | HIV-1 gp120 / PG9 antibody interaction | 360,000 tested, 0.43% active | AID 624416, 2012; in the data active = inhibition above about 8.5%
rCAG binder = binders of r(CAG) RNA repeats, primary screen, biochemical, fluorescence | AID 651821, 2012 | 370,000 tested, 1.3% active | r(CAG) RNA repeat, TO-PRO-1 dye displacement fluorescence | inhibition, % at 3 µM;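 active = inhibition above the plate cutoff, the mean of all test compounds on that plate plus 3 SD, cut at about 35% in these data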;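 also: higher means more dye released from RNA so lower well fluorescence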
ABCB6 inh MLPCN = ABCB6 transporter inhibitors, primary screen, K562-ABCB6 cells, flow cytometry, MLPCN library. ATP-binding cassette sub-family B member 6 (Homo sapiens), Q9NP58. K562-ABCB6 porphyrin accumulation, 1 h; stronger effect = lower value. fluorescence ratio to DMSO, % at 10 µM. 360,000 tested, 0.19% active. AID 602162, 2011;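 active = fluorescence ratio to DMSO below 75%, the collection mean minus 3 SD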;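 also: signal is porphyrin accumulated inside mitochondria; lower ratio means ABCB6 inhibition with less porphyrin fluorescence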
Target sequence (Q9NP58 whole entry, looked up): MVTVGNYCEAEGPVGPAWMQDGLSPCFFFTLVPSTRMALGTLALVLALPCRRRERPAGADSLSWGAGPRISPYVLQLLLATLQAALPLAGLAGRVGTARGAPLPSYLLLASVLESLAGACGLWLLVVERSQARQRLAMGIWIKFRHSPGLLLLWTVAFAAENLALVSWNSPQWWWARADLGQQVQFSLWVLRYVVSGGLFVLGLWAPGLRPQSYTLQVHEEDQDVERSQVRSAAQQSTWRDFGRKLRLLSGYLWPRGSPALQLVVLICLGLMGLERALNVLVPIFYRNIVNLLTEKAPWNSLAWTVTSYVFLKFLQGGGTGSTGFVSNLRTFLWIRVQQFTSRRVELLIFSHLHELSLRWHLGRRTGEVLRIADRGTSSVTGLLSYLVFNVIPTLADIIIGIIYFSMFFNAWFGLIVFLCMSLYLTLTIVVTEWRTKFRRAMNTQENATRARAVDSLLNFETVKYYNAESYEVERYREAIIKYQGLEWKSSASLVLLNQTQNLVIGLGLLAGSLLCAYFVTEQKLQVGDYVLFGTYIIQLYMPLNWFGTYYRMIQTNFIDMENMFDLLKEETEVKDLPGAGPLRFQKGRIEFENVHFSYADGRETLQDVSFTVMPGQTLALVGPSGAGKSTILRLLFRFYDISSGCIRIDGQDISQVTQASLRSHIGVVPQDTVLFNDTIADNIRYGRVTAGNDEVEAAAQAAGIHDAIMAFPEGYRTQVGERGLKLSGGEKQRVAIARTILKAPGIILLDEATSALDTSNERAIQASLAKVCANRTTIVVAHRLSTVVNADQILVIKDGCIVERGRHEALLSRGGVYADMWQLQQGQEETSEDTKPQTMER
Exocytosis inh = LAMP-1 surface exposure blockers, TALL-104 cells – cell-based, flow cytometry, MLPCN library, primary screen. TALL-104 LAMP-1 surface exposure; cells stimulated with thapsigargin and PMA. inhibition, % at 10 µM. 360,000 tested, 0.66% active. AID 651702, 2012;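 active = inhibition above about 55%, limit read from the data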
Of the large screens only hits and unclear results are named; the others gave an inactive call.

Nc1c(C(=O)Nc2ccccc2)sc2nc(-c3ccco3)ccc12	rCAG binder 35
O=C(CNC(=O)c1ccc(F)cc1)c1ccc(Cl)cc1	none
Cc1c(CC(=O)N2CCC(C(=O)O)CC2)c(=O)oc2cc3c(cc12)CCC1(CCCCC1)O3	none
Cc1nc(NC(=O)CCN2C(=O)C3CC=CCC3C2=O)sc1C (configuration not stated)	none
O=C1C(C2=C(O)c3ccccc3C2=O)=Nc2ccccc21	rCAG binder 44
CCN1CCN(c2cc(C)c3cc(NC(=O)c4cc(OC)cc(OC)c4)ccc3n2)CC1	none
N#Cc1ccccc1S(=O)(=O)N1CCN(C(=O)C2CC(=O)N(c3ccc4c(c3)OCCO4)C2)CC1 (configuration not stated)	none
O=C1CC(=C(c2ccccc2)c2ccccc2)C(=O)N1CCCCN1CCN(c2ccccc2)CC1	Exocytosis inh 58
COc1cc2ccccc2cc1C(=O)NC(=S)Nc1ccc(C(=O)O)cc1	none
CN(C)C1=NCCN1CCc1ccc(F)cc1	none
COc1ccc(N/C=C/C(=O)c2ccc(OC)c(OC)c2)cc1	none
COc1ccc2nc3cccc(OC)c3nc2c1	none
O=S(=O)(c1ccc2c(c1)C(=NO)c1cc(S(=O)(=O)N3CCCCC3)ccc1-2)N1CCCCC1	ABCB6 inh MLPCN 72
COc1ccc(C(=O)COC(=O)c2ccccc2NS(=O)(=O)c2ccc(O)c([N+](=O)[O-])c2)cc1	rCAG binder 92
O=C(NN=Cc1cccc(OCc2ccccc2)c1)c1cc(-c2ccc(Cl)cc2)n[nH]1	none (no result: PG9 binder, ABCB6 inh MLPCN, Exocytosis inh)
Cc1ccccc1OCC(=O)Nc1sc2c(c1C#N)CC(C)(C)NC2(C)C	Exocytosis inh 59
CCc1nc2c(OCc3ccc(C(=O)N(C)C)cc3)cccn2c1N(C)C(=O)c1ccc(C)cc1	none
COc1ccc(/C=N/NC(=S)NCCc2ccccc2)cc1	Exocytosis inh 64
Cc1ccccc1N=C1Nc2ccccc2N[C@]12C[C@H]1CCC(=O)N3CC[C@@H](C2)[C@@H]13	Exocytosis inh 58
CCc1ccc(/C=N/NC(=S)NCCc2ccccc2)cc1	none
CCOC(=O)C1Nc2ccccc2C2C(O)C(O)CC12 (configuration not stated)	rCAG binder 43.2
CC(NC(=O)C1CCCN1C(=O)OC(C)(C)C)C(=O)OCc1ccccc1 (configuration not stated)	none
COc1ccc(-c2nc(=S)[nH][nH]2)cc1	Exocytosis inh 56.0
O=C1NC(c2ccc(Cl)c([N+](=O)[O-])c2)Nc2ccccc21 (configuration not stated)	none
O=C(CNC(=O)c1cccs1)N/N=C/c1ccc(O)cc1O	none
O=C1c2ccccc2C(=O)N1N(c1ccccc1)c1ccccc1	none
CCc1ccc(/C=N/NC(=O)c2cc(-c3cccc([N+](=O)[O-])c3)n[nH]2)cc1	Exocytosis inh 76
CN1CCN(C(=O)CCCN2C(=O)/C(=C/c3ccccc3)SC2=S)CC1	Exocytosis inh 61
COc1cccc2cc(C(=O)CS(=O)(=O)c3ccc(C(C)(C)C)cc3)c(=O)oc12	rCAG binder 38
COc1ccc(NC(=O)CC2C(=O)N(Cc3ccccc3)C(=S)N2CCN2CCOCC2)cc1 (configuration not stated)	none
CC(C)(C)OC(=O)C[C@@H]1C/C=C\C[C@@H](CC(=O)N(CCO)Cc2ccccc2)C(=O)NC[C@H](c2ccccc2)OC1=O	Exocytosis inh 76
CCCCc1nnc(NC(=O)CSc2nc(O)c(-c3ccccc3)c(=O)[nH]2)s1	none
CCC1C(=O)NCCN1C(=O)c1ccc(OC)c(OC2CCN(C(C)=O)CC2)c1 (configuration not stated)	none
Oc1ccc(Nc2nc(-c3ccccc3O)nc3ccccc23)cc1	rCAG binder 43.4
COc1cc2c(cc1OC)C(=O)C(Br)CC2 (configuration not stated)	Exocytosis inh 100.4 (no result: PG9 binder, rCAG binder)
CCn1c(=O)c(C(=O)Nc2ccccc2C)c(O)c2ccccc21	none
